# TROY signal inh: inhibitors of TROY-driven NF-kB signaling, primary screen, Q293 LMP1-TROYcd cells, NF-kB luciferase, uHTS | Q293 LMP1-TROYcd NF-kB luciferase reporter, 4 h | inhibition, % at 10 µM | 0.98% of 360,000 active | AID 1347056, 2019;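 active means compounds whose plate-normalised and pattern-corrected inhibition of the luciferase reporter signal at the single screening dose is 50% or more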
# MITF TRPM1 inh: inhibitors of MITF-dependent TRPM1 promoter reporter, primary screen, cell-based, SK-MEL-5, single point, luciferase; inhibition, % at 12.5 µM; SK-MEL-5 TRPM1 promoter luciferase, 24 h; 0.83% of 330,000 active;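 active means mean inhibition across replicates of 60% or more, whatever share of single replicates reaches that level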
# TWEAK Fn14 block: inhibitors of TWEAK-Fn14 signaling, primary screen, luciferase reporter cells, uHTS | TWEAK-stimulated Fn14 reporter cells, luciferase luminescence, 8 h | inhibition, % at 10 µM | 2% of 360,000 active | AID 1159606, 2016; in the data active means inhibition above about 50%
# HIF-2a inh: HIF-2a reporter inhibitors, primary screen, luminescence, 786-0 RCC cells | 786-0 RCC cells HIF-2a reporter, luciferase luminescence, overnight | inhibition, % at 18.8 µM | 0.72% of 360,000 active;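 active means inhibition of the luminescence signal of 40% or more relative to plate controls, in a single-dose primary screen at 18.75 µM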
# Peg3 prom inh: Peg3 promoter-driven luciferase inhibitors, primary screen, cell-based, HeLa, luciferase luminescence. inhibition, % at 20 µM. 1.7% of 360,000 active. HeLa PEG-Prom luciferase reporter, overnight;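 active means inhibition of at least 50% at 20 µM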
# LMP1 NFkB inh: EBV LMP1-driven NF-kappaB luciferase reporter inhibitors, primary screen, cell-based, luminescence, single point. 0.69% of 350,000 active. AID 504558, 2011. LMP1-induced NF-kappaB luciferase reporter cells. inhibition, % at 12.5 µM; in the data active means inhibition above about 41%;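 further: 0% = neutral control wells and 100% = reference inhibitor control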
# * = called active by the depositor; ? = inconclusive; / = no result given. Sampled rows, rich in hits. Any-hit rate of the full collection: about 4%.
SMILES,TROY signal inh,MITF TRPM1 inh,TWEAK Fn14 block,HIF-2a inh,Peg3 prom inh,LMP1 NFkB inh
CN(C)N1C(N)=C(C#N)C(c2ccccc2F)C2=C1CC(C)(C)CC2=O (stereo not given),1,2,26,19,4,0
FC(F)(F)c1nc(N2CCN(c3ccccc3)CC2)nc2c1CCCCC2,57*,3,94*,-2,11,-3
COc1ccc(NC(=O)NC2CCCc3ccccc32)cc1OC (stereo not given),6,1,-4,18,11,5
Cc1nc(SCc2nc3ccc(Cl)cc3[nH]2)c2oc3ccccc3c2n1,17,8,-13,9,8,17
Cc1cccc(-c2nc(=S)c3c(n2Cc2ccco2)CCCC3)c1,11,8,50*,-21,-7,-2
COc1ccccc1/C=C/C=N/n1c(C2CCCCC2)n[nH]c1=S,69*,1,34,-166,-156,11
O=C(c1cc(S(=O)(=O)N2CCOCC2)c(Cl)cc1Cl)N1CCN(S(=O)(=O)c2cccc(F)c2)CC1,-11,2,-12,-7,15,2
O=C(Nc1nnc(-c2cccs2)o1)c1cccc(C(F)(F)F)c1,9,19,101*,-3,37,?
OC1(c2ccccc2)CCN(Cc2ccccc2)CC1,-4,-2,10,5,2,-2
O=[N+]([O-])c1ccc(/C=N/Nc2nc(N3CCCC3)nc(N3CCCC3)n2)o1,2,44,-2,1,15,6
COC(=O)c1ccccc1Sc1ncnc2onc(C)c12,16,6,37,13,101*,7
Cc1ccc(OCCOc2ccc(Br)cc2)c([N+](=O)[O-])n1,-64,-115,-35,-217,-301,-19
CCN(Cc1ccccc1)S(=O)(=O)c1ccc(C(=O)N(CCCN(C)C)c2nc3c(F)cccc3s2)cc1,-4,17,-6,7,1,0
CSCC(CO)NS(=O)(=O)c1ccc(C)cc1 (stereo not given),57*,-1,23,16,11,2
Cn1cnc([N+](=O)[O-])c1Sc1nc(N)nc2c1ncn2C1CC(O)C(CO)O1 (stereo not given),6,44,34,23,50*,1
COc1ccc([C@H]2CC(=O)C[C@@H](CCn3cc(-c4nccn4C)nn3)O2)cc1,2,/,-1,8,/,/
N#CCCN(NC(=O)OCc1ccccc1)C(=O)OCc1ccccc1,3,2,8,14,1,-3
CCCn1nc(C(=O)Nc2ccc3nc(N4CCOCC4)sc3c2)ccc1=O,53*,55,25,-4,14,18
CC1CCCCN1S(=O)(=O)c1ccc(S(=O)(=O)N2CCN(c3ccccc3)CC2)cc1 (stereo not given),-30,13,-19,9,59*,2
Cc1ccc2c(C)c(C(=O)Nc3cccnc3)oc2c1,-65,-44,4,-201,-95,-26
CCN(CC)C(=O)CSc1nc2ccc(NC(=O)CSc3nnc(COc4ccccc4C)n3C)cc2s1,38,2,46,4,23,11
CC(=O)Nc1sc(N/N=C\c2ccccc2Cl)nc1-c1cccs1,16,14,67*,0,-151,-4
COc1ccc(CN2C(=O)C(CC(=O)NCc3cccs3)CC(C(=O)N(C(C)C)C(C)C)=C2C)cc1 (stereo not given),7,/,-4,-5,6,1
O=Cc1c[nH]c2ccc(OCc3ccccc3)cc12,-35,-15,-8,-34,-52,-1
S=c1sc2c(Cl)ncnc2n1-c1ccccc1,30,70*,43,84*,112*,27
SMILES,TROY signal inh,MITF TRPM1 inh,TWEAK Fn14 block,HIF-2a inh,Peg3 prom inh,LMP1 NFkB inh
CCN(CC)c1ccc2cc(C(=O)Nc3ccccn3)c(=O)oc2c1,53*,-11,87*,-117,-93,7
Nc1[nH]c(C(=O)c2ccccc2)c(-c2ccccc2Br)c1C(=O)c1ccccc1,-1,/,26,-14,/,/
O=C(Cc1csc(N2CCOCC2)n1)N/N=C/c1ccc(F)cc1,-3,5,11,0,9,2
CC(C)(C)OC(=O)N[C@H](C(=O)OC(C)(C)C)c1ccc2c(c1)OCO2,-7,0,-10,5,-2,-6
COc1ccc(Cl)cc1N1CCN(CCNC(=O)Nc2ccccc2C)CC1,-8,0,-1,29,51*,5
Cc1ccc(C2(C)NC(=O)N(CC(=O)NC3CCCCC3)C2=O)cc1 (stereo not given),-4,-5,-6,-2,0,-1
COc1ccc(C(=O)CC(=O)c2ccc(C(C)(C)C)cc2)cc1,-4,-13,15,-26,-38,4
CCn1cc(Cl)c(C(=O)N2N=C(c3ccc4ccccc4c3)CC2c2ccccc2O)n1 (stereo not given),43,5,72*,2,28,0
O=S(=O)(Nc1nc2ccccc2nc1N1CCc2ccccc2C1)c1ccc(Br)cc1,14,-28,78*,-6,-30,-14
COc1cccc(Nc2nc(C(N)Cc3ccc(F)cc3)cs2)n1 (stereo not given),14,/,6,-9,114*,/
COc1ccc(-c2nnn(Cc3ccccc3)n2)cc1,-45,-31,-47,-343,-256,-13
C[C@@H]1CN([C@@H](C)CO)C(=O)CCCn2nncc2CO[C@@H]1CN(C)S(=O)(=O)c1ccc2ccccc2c1,-4,/,-6,5,16,0
O=C(O)c1cc2ccccc2cc1Nc1ccccc1,-2,2,6,-2,2,2
COCCn1c(SCc2ccc(C(=O)OC)o2)nnc1-c1c[nH]c2ccccc12,3,-7,-19,-4,10,47*
O=C(C1CC(=O)N(c2ccc3c(c2)OCCO3)C1)N1CCN(S(=O)(=O)c2ccccc2F)CC1 (stereo not given),49,9,83*,30,-22,10
CC1(C(=O)NS(=O)(=O)c2ccc3c(c2)CCO3)CCN1C(=O)c1ccccc1CCc1ccccc1 (stereo not given),-8,/,-15,16,3,/
Cn1cnnc1SCC(=O)OCN1C(=O)c2ccccc2C1=O,2,5,-1,14,3,-3
